Source: PubChem (several laboratories)
An excerpt weighted towards active compounds, which were near 11% of everything screened.
WT yeast gro inh: growth inhibition of WT yeast, mitochondrial fusion screen; mitochondrial fusion phenotypic screen, WT strain; inhibition, % at 10 µM; hit rate 2.1% among 190,000; in the data active = inhibition above about 58%; tested in S. cerevisiae
INS promoter inh: TRM-6 insulin promoter activity inhibition. inhibition, % at 2 µM. hit rate 0.9% among 130,000. TRM-6 cells (human fetal islet line), insulin promoter-eGFP reporter, imaging; reporter expression induced with tamoxifen;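 active = inhibition above the mean plus 3 SD, with well images judged a real hit on visual review, cut at about 60% in these data, passing the limit was not always enough; inconclusive = inhibition over the cutoff but images rejected on review; inactive = inhibition not above the cutoff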
Autophagy mod: modulators of autophagy | AID 463193 | calls only at 10 µM (by protocol) | hit rate 0.98% among 190,000 | MEF GFP-LC3 puncta imaging; test concentration mostly 10 µM;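 active = percentage of spot-positive cells more than 3 SD above its plate mean, without a fluorescence outlier flag or 80% toxicity; inconclusive = no clear call, values can overlap the other calls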;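 also: spot-positive cell cutoff set from DMSO-treated cells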
Ins promoter up: MIN6 insulin promoter up-regulation. MIN6 insulin promoter-GFP reporter, high-content imaging; hits give high values. z-score at 5 µM. hit rate 0.3% among 190,000. AID 1625;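 active = z-score above 3 at 5 µM with at least 500 cells counted in the well; inconclusive = wells under 500 cells, flagged as cytotoxic or low count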
Lmaj promast: inhibitors of Leishmania major promastigote growth; Leishmania major promastigotes, resazurin fluorescence viability; inhibition, % at 10 µM; hit rate 9% among 200,000; AID 1063; in the data active = inhibition above about 50%;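 also: promastigotes grown with compound for 44 hours at 28 °C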
An asterisk follows results filed as active; i = inactive; u = inconclusive; x = not tested or not shown; + = active, no number.

SMILES	WT yeast gro inh	INS promoter inh	Autophagy mod	Ins promoter up	Lmaj promast
O=C(NCCc1ccccc1)C(c1cccs1)N(C(=O)CCl)c1ccc(Cl)cc1 (centres undefined)	56.9	u	i	-1.22	100.5*
CCOC(=O)c1ccc(NC(=S)N2CCSC2c2ccc(Br)cc2)cc1 (centres undefined)	50.9	3.5	i	0.6	86.7*
CCOc1ccc(N2C(=O)CC(Sc3nnnn3-c3ccccc3)C2=O)cc1 (centres undefined)	58.9*	-188.9	+	0.05	0.6
CCCOc1ccc(CSC2=NCCN2)cc1[N+](=O)[O-]	4.8	x	i	-0.84	56.6*
COC1CCN(Cc2cn(Cc3ccccc3)nc2-c2cc3ccccc3o2)CC1	23.4	x	+	-0.19	50.5*
O=C(NC1CC1)c1ccc(C2SCC(=O)N2Cc2ccccc2)cc1 (centres undefined)	-17.0	x	i	0.28	2.4
Cc1ccc(Cn2cc(SCC(N)=O)c3ccccc32)cc1	-14.3	5.6	i	0.85	-1.3
O=C(CSc1n[nH]c(=O)[nH]c1=O)N/N=C/c1ccccc1O	-6.0	10.7	i	0.1	99.7*
CC(=O)NN1C(=O)c2ccccc2NC1c1ccc([N+](=O)[O-])o1 (centres undefined)	5.8	-80.0	i	x	66.0*
CCOc1ccc2[nH]c(=O)c(C(c3nnnn3Cc3ccco3)N3CCC(C)CC3)cc2c1 (centres undefined)	-5.0	-39.5	i	1.06	17.6
Cc1nc(N2CCCCC2C)c2c(C)c(C(=O)Nc3cccc(C(F)(F)F)c3)sc2n1 (centres undefined)	68.1*	0.0	i	0.18	67.1*
Cc1cc(NC(=O)CCC(=O)N(c2ccccc2)C(C(=O)NC2CCCC2)c2cccs2)no1 (centres undefined)	2.2	-118.2	i	0.62	7.6
O=C(Nc1cccc(S(=O)(=O)N2CCCCC2)c1)c1ccc([N+](=O)[O-])o1	9.3	x	i	0.09	100.3*
Cn1c(C(=O)N2CCN(Cc3ccc4c(c3)OCO4)CC2)cc2sccc21	-6.6	27.3	i	x	70.2*
Cc1cc(OCCN2CCCCCC2)ccc1[N+](=O)[O-]	8.9	x	i	0.22	91.5*
Cc1[nH]c2ccc(F)cc2c1CCN(Cc1ccco1)C(=S)NC(C)(C)C	66.8*	-347.1	i	-0.37	35.7
CN(C)S(=O)(=O)c1cccc(NC(=O)COc2nc3ccccc3nc2N2CCOCC2)c1	-4.2	-33.3	i	-1.78	55.6*
CC(C)N(CC(N)=O)C(=O)c1sc2cc(F)ccc2c1Cl	15.6	-65.0	i	-0.39	-0.8
O=C(Cn1ncn2c(cc3ccccc32)c1=O)NCc1ccco1	-0.4	x	i	3.78*	-2.2
Cc1ccc(S(=O)(=O)C(C#N)c2nc3ccccc3nc2N2CCC(C)CC2)cc1 (centres undefined)	38.0	-7.1	i	3.75*	-9.4
CCOCCCN1CN(Cc2ccco2)CNC1=S	2.3	-66.7	i	0.48	-6.9
C/C(=N\S(=O)(=O)c1ccc(C)cc1)N1CCN(S(=O)(=O)c2ccccc2)C1	x	x	i	3.52*	-1.9
CC(C)(C)SCCNC(=O)CSCc1ccc([N+](=O)[O-])cc1	-4.2	9.7	i	1.24	-0.7
S=C1SCN(Cc2ccccn2)CN1Cc1ccco1	18.9	30.0	i	0.24	79.9*
CCN1CCN(c2cc(C)c3cc(NC(=O)c4cncc(Br)c4)ccc3n2)CC1	1.1	-7.1	i	0.47	100.1*
SMILES	WT yeast gro inh	INS promoter inh	Autophagy mod	Ins promoter up	Lmaj promast
Cc1cccc(NCCC(=O)c2ccc([N+](=O)[O-])cc2)c1C	-3.7	x	i	0.59	93.1*
Cn1c(N2CCC(C(N)=O)CC2)nc2c1c(=O)n(Cc1ccc(Br)cc1)c(=O)n2C	x	-38.1	i	x	-2.9
Cc1sc2nc(CSc3cccc(C(F)(F)F)c3)[nH]c(=O)c2c1C	-14.0	x	i	1.52	-4.8
CC1=NNC(=O)C1CCC(=O)N/N=C(/C)c1ccc([N+](=O)[O-])cc1 (centres undefined)	-17.3	25.9	i	0.2	41.2
CC(C)Oc1cccc(C(=O)C2CCCN(Cc3cnn(C(C)C)c3)C2)c1 (centres undefined)	0.2	x	i	-0.56	85.3*
O=c1c2c([nH]c3ccccc13)CCCCCC2	15.3	-19.1	i	-0.2	63.6*
O=C(NCc1ccc(F)cc1)c1ccc(S(=O)(=O)Nc2cccc(C(F)(F)F)c2)cc1	4.8	-34.5	i	0.21	66.5*
CCCCCCCCCCCCCCCC[n+]1cccc2ccccc21	97.9	x	i	u	100.4*
Cc1ccc(CN(c2ccc(C(=O)NCC3CCCO3)cc2)S(C)(=O)=O)cc1 (centres undefined)	12.0	15.0	i	x	-2.8
Cc1cccc2cc(CN(Cc3cccnc3)C(=S)NCCCN(C)C)c(=O)[nH]c12	5.9	-7.7	i	0.26	-6.8
Cc1cccc(N2C(=O)c3cccc4c(N5CCCCC5)c([N+](=O)[O-])cc(c34)C2=O)c1C	15.6	-39.5	i	0.09	88.8*
CN(CC(=O)Nc1ccc(S(=O)(=O)N2CCCC2)cc1)Cc1c(F)cccc1Cl	8.1	x	i	-1.23	99.7*
CN(c1ccc(OCc2nnc(-c3ccccc3)o2)cc1)S(=O)(=O)c1ccccc1	-0.5	21.1	i	-0.12	54.3*
Cc1cc(NS(=O)(=O)c2ccc(NC(=S)NC(=O)c3ccncc3)cc2)no1	x	x	x	-0.41	x
O=C(NCc1ccc(Cl)cc1)C1CCN(S(=O)(=O)c2cc([N+](=O)[O-])ccc2Cl)CC1	-20.5	x	i	0.39	79.5*
CN(C)CCN=Cc1c(O)n(Cc2ccccc2)c(=O)c2ccccc12	2.3	-116.7	i	0.26	18.5
CCOC(=O)c1c(NC(=O)CCN2CCOCC2)sc(C)c1-c1ccccc1	35.6	x	i	-0.97	52.1*
Cc1ccc(Nc2c(-c3ccc(N4CCOCC4)cc3)nc3ncccn23)cc1C	-10.7	u	i	-1.1	25.1
CCCc1ccc(C(=O)NNc2cccc(C)c2)cc1	x	x	x	-0.79	x
Cc1ccc(NC(C)c2cc(Cl)ccc2O)cc1 (centres undefined)	-9.4	-3.5	i	1.57	28.2
O=C(Nc1ccc(S(=O)(=O)N2CCCC2)cc1)c1ccc(CN2CCc3ccccc3C2)cc1	37.0	x	i	-3.42	90.0*
COCCNC(=O)c1c(N)n(CCC2=CCCCC2)c2nc3ccccc3nc12	2.3	-25.7	i	-0.24	100.2*
CC(C)(C)NCC(O)COCc1ccc(Cl)cc1 (centres undefined)	1.9	-10.3	i	-0.59	-6.9
CC1CCN(C(=O)c2ccc3c(c2NCCO)C(=O)c2ccccc2C3=O)CC1	71.3*	46.4	i	-0.73	36.9
CC(C)(C)c1ccc(C(=O)NCC(=O)OCC(=O)c2ccc3c(c2)-c2ccccc2C3)cc1	8.7	13.3	i	x	-6.3
O=C(Nc1ccc(N2CCOCC2)c(Cl)c1)c1c(F)c(F)c(F)c(F)c1F	18.8	-11.4	i	1.17	14.9
CC(C)Oc1cccc(C(=O)C2CCCN(C(=O)c3noc4c3CCCC4)C2)c1 (centres undefined)	17.6	x	i	1.33	-0.5
O=c1c2ccccc2nc(COc2ccccc2)n1/N=C/c1cn[nH]c1-c1ccccc1	-1.4	-78.6	i	-0.35	51.1*
